From PubChem BioAssay
BL2 CD40 inh: CD40 pathway inhibition in BL2 cells; inhibition, % at 10 µM; actives 0.94% (n = 83,000); BL2 NF-kB luciferase reporter, CD40L-induced, 4 h;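 active = mean inhibition of at least 50% with a set share of replicates also reaching that level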;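 also: 0% = neutral control wells and 100% = IKK inhibitor VII at 50 µM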
An asterisk follows results filed as active; ! = a repeat was not active; [ ] = remark or other dose. The sample as a whole holds a higher share of hits than the screen did.

SMILES	BL2 CD40 inh
O=C(C[C@H]1C[C@H]2c3cc(NS(=O)(=O)c4ccc(F)cc4)ccc3O[C@H]2[C@@H](CO)O1)NCCN1CCCCC1	-9.7[25 µM]
CCS(=O)(=O)N1Cc2cc(C(=O)N(C)C)nc(-c3cccc(-c4ccc(C#N)cc4)c3)c2[C@@H]1CCO	4.8[25 µM]
CO[C@H](CN(C)Cc1cc(F)ccc1F)[C@H](C)CN(C(=O)Nc1ccc(C(F)(F)F)cc1)[C@H](C)CO	52.6*[25 µM]
N#C[C@H]1[C@H](c2ccccc2C2=CCCCC2)[C@@H](CO)N1C(=O)c1cccc(F)c1	12.0[25 µM]
CCCC(=O)N1C[C@@H]2[C@H](c3ccccc31)[C@H](CO)N2C(=O)Nc1ccc(F)cc1	3.7[25 µM]
N#C[C@@H]1[C@@H](c2ccccc2-c2ccc(F)cc2)[C@H](CO)N1C(=O)NC1CCCC1	6.3
C[C@H]1CN([C@@H](C)CO)C(=O)c2ccccc2-c2ccccc2CO[C@@H]1CN(C)S(=O)(=O)c1cccs1	-19.5[25 µM]
O=C(CN1CCCC1)N1c2ccccc2C=Cc2ccccc21	11.2
CC(=NNC(=S)N1CC2CCC(CC2)C1)c1ccccn1	-16.7
O=C(COC(=O)c1cccs1)c1ccc2c(c1)OCCO2	113.1*
COc1cccc(-c2ccc(C3[C@@H]4CN(S(=O)(=O)c5cccc(OC)c5)C[C@H]3N4)cc2)c1 (stereo not given in full)	-30.5
C[C@@H]1CN([C@@H](C)CO)C(=O)c2c(c3ccccc3n2C)-c2ccccc2CO[C@@H]1CN(C)Cc1ccc(C(=O)O)cc1	-10.7
COc1cccc(C#Cc2ccc([C@@H]3[C@@H](CO)N(C(=O)C4CCOCC4)[C@H]3C#N)cc2)c1	55.2*
CO[C@H]1CN(C)C(=O)c2ccc(NC(=O)c3cccc(F)c3)cc2OC[C@@H](C)NC[C@H]1C	-0.1[25 µM]
CC(=O)N1[C@H](CO)[C@@H](c2ccccc2)[C@H]1CNC(=O)CN1CCOCC1	-7.4[25 µM]
O=C(C[C@@H]1C[C@@H]2c3cc(NC(=O)C4CCOCC4)ccc3O[C@@H]2[C@H](CO)O1)NCc1ccc(Oc2ccccc2)cc1	3.9[25 µM]
CCC(=O)Nc1cc(-c2nn(C)c(=O)c3ccccc23)ccc1N1CCCCC1	48.4*
CCCn1c(=O)c2ccccc2n2c(SCCOc3ccccc3)nnc12	-3.0
C[C@H](O)C#Cc1cnc2c(c1)C(=O)N([C@@H](C)CO)C[C@@H](C)[C@@H](CN(C)Cc1cccc(C(=O)O)c1)O2	6.8[25 µM]
C/C=C/c1cccc(-c2nc(C(=O)NC3Cc4ccccc4C3)cc3c2[C@H](CCO)N(C(C)=O)C3)c1	13.1[25 µM]
COc1ccccc1Nc1nc(NCc2ccco2)c2ccccc2n1	-20.5
COCc1cc(CN2CCCC2)c(O)c2ncccc12	9.7
COc1ccc(S(=O)(=O)NCC(=O)N(CC(=O)NC(C)(C)C)Cc2cccs2)cc1	6.0
COc1ccccc1-c1cnn2c(NCCc3ccccc3)cc(C)nc12	-52.9
Cc1nc2cc(CO)ccc2n1C	1.9
SMILES	BL2 CD40 inh
CCCNC(=O)N1[C@H](CO)[C@@H](c2ccccc2-c2ccc(C)cc2)[C@@H]1C#N	17.1[25 µM]
CC1(C)CC(=Cc2ccccc2[N+](=O)[O-])C(=O)c2ccccc21	-21.1
CC(C)NC(=O)N1Cc2cc(C(=O)NC3Cc4ccccc4C3)nc(-c3cccc(-c4cccnc4)c3)c2[C@@H]1CCO	56.8*[25 µM]
O=C(c1cnccn1)N1CC(=O)N2[C@H](CO)[C@@H](c3ccc(C#CC4CCCC4)cc3)[C@H]2C1	8.6
COc1ccc(C(=O)/C=C/C(=O)N(CC(=O)NC2CCCCC2)Cc2ccc(F)cc2)c(O)c1	37.6*
COc1cccc(C#Cc2ccc([C@H]3[C@@H](C#N)N(C(=O)C4CCCC4)[C@@H]3CO)cc2)c1	76.6*
COc1cccc(NC(=O)N2C[C@H](O)COC[C@H]3O[C@@H](CC(=O)N(C)C)CC[C@@H]32)c1	-3.5[25 µM]
Nc1ccc2nc(N3CCOCC3)sc2c1	-44.5
CCCC#Cc1ccc([C@H]2[C@@H](CO)N(C(C)=O)[C@@H]2CNC(=O)C2CCC2)cc1	0.5[25 µM]
Cc1ccccc1S(=O)(=O)N1C[C@@H]2N[C@H](C1)C2c1ccc(-c2cccc(C#N)c2)cc1 (stereo not given in full)	53.6*![25 µM]
COc1ccc(Br)c(C(=O)NCCC(C)C)c1	0.4
O=C(C[C@H]1C[C@H]2c3cc(NC(=O)Nc4ccc(C(F)(F)F)cc4)ccc3O[C@H]2[C@@H](CO)O1)NCc1cc(F)ccc1F	1.0[25 µM]
COc1ccccc1-c1ccc([C@@H]2[C@@H](C#N)N(C(=O)C3CC3)[C@H]2CO)cc1	-4.4
C[C@@H]1CCCCO[C@@H](CN(C)Cc2ccc(C(F)(F)F)cc2)[C@@H](C)CN([C@@H](C)CO)C(=O)c2cc(NC(=O)Nc3cccc4ccccc34)ccc2O1	16.3[25 µM]
COc1ccccc1-c1ccc([C@H]2[C@@H](CO)N(C(=O)NC3CCCC3)[C@H]2C#N)cc1	-23.1
Cc1cccc(S(=O)(=O)N[C@H]2CC[C@H](CCNC(=O)Nc3cc(F)ccc3F)O[C@@H]2CO)c1	23.0[25 µM]
Cc1ccc(S(=O)(=O)Nc2ccc3c(c2)CC(=O)N([C@@H](C)CO)C[C@H](C)[C@H](CN(C)S(=O)(=O)c2ccccc2)O3)cc1	-3.9[25 µM]
O=C(Cc1ccncc1)Nc1ccc2c(c1)[C@@H]1C[C@@H](CC(=O)N3CCc4ccccc4C3)O[C@H](CO)[C@@H]1O2	3.7[25 µM]
